Experimental data from article PMC5540273 (PLoS ONE, 2017).

Key:
Conditions in all cases: concentration: 1 μM, replicates: in singlicate; n = 1
[1] = system: TESK1
[2] = system: TGFBR1
[3] = system: TGFBR2
[4] = system: TIE1
[5] = system: T1, TIE2
T1 construct: gene TEK

[6] = system: TLK1
[7] = system: TLK2
[8] = system: TNIK
[9] = system: TNK1
[10] = system: TNK2
[11] = system: TNNI3K
[12] = system: T2, TRKA
T2 construct: gene NTRK1

[13] = system: TRKB
[14] = system: T3, TRKC
T3 construct: gene NTRK3

[15] = system: TRPM6
[16] = system: TSSK1B
[17] = system: TSSK3
[18] = system: TTK
[19] = system: TXK
[20] = system: TYK2(JH1domain-catalytic)
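Note: KINOMEscan kinase panel screen.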

Structure (SMILES) | %Inh [1] [%] | %Inh [2] [%] | %Inh [3] [%] | %Inh [4] [%] | %Inh [5] [%] | %Inh [6] [%] | %Inh [7] [%] | %Inh [8] [%] | %Inh [9] [%] | %Inh [10] [%] | %Inh [11] [%] | %Inh [12] [%] | %Inh [13] [%] | %Inh [14] [%] | %Inh [15] [%] | %Inh [16] [%] | %Inh [17] [%] | %Inh [18] [%] | %Inh [19] [%] | %Inh [20] [%]
Cc1ccccc1CC(=O)N1CCc2cc(-c3cn(C)c4ncnc(N)c34)ccc21 [GSK2603346] | 45 | 0 | 3 | 87 | 48 | 0 | 0 | 0 | 0 | 27 | 0 | 39 | 14 | 21 | 40 | 0 | 26 | 0 | 0 | 0
CCNC(=O)/C=C/c1n[nH]c2cc(Sc3ccccc3C(=O)NC)ccc12 | 10 | 5 | 0 | 59 | 20 | 12 | 0 | 57 | 67 | 27 | 22 | 34 | 0 | 0 | 0 | 19 | 13 | 0 | 0 | 0
Nc1ncc(-c2cn[nH]c2)c2scc(-c3ccc4c(c3)CCN4C(=O)Cc3ccccc3)c12 [GSK2593067] | 59 | 0 | 0 | 97.4 | 83 | 0 | 0 | 69 | 45 | 79 | 0 | 96.8 | 63 | 70 | 16 | 3 | 20 | 1 | 30 | 10
Cc1ccc(NC(=O)c2ccnc(N3CCCCC3)c2)cc1-c1ccc(C(=O)NCC2CC2)cc1 [GW775610] | 1 | 6 | 0 | 0 | 0 | 100 | 0 | 0 | 0 | 0 | 13 | 58 | 14 | 0 | 0 | 0 | 23 | 0 | 0 | 19
O=C(Nc1n[nH]c2nc(-c3ccccc3)ccc12)C1CC1 [SB-708999] | 17 | 0 | 0 | 15 | 3 | 0 | 0 | 79 | 0 | 2 | 11 | 1 | 0 | 24 | 0 | 0 | 16 | 0 | 5 | 33
CN(C)c1ncnc2nc[nH]c12 [SKF-31736] | 0 | 0 | 0 | 5 | 0 | 0 | 0 | 0 | 0 | 0 | 0 | 0 | 0 | 28 | 30 | 0 | 4 | 0 | 0 | 0
O=C(O)C(F)(F)F.O=c1[nH]ccc2nc(N[C@@H]3CCNC3)nc(Nc3cc(Cl)cc(Cl)c3)c12 [GSK2188764] | 8 | 25 | 0 | 0 | 0 | 62 | 73 | 96.5 | 41 | 4 | 39 | 100 | 76 | 62 | 37 | 75 | 85 | 87 | 0 | 80
CC(C)(C)c1ccc(C(=O)Nc2cn3cc(-n4ccnc4)ccc3n2)cc1 | 0 | 0 | 0 | 3 | 17 | 4 | 0 | 2 | 0 | 0 | 2 | 0 | 0 | 0 | 0 | 0 | 0 | 1 | 0 | 22
CS(=O)(=O)c1cccc(CNc2nc(Nc3ccc4c(c3)CCC(=O)N4)ncc2C(F)(F)F)c1 | 0 | 2 | 0 | 57 | 30 | 0 | 0 | 90.1 | 73 | 0 | 0 | 98 | 92.9 | 73 | 0 | 0 | 0 | 99.6 | 0 | 89
COc1cc(Nc2nccc(N3CCC(NC(=O)Nc4ccc5c(c4)OCO5)C3)n2)cc(OC)c1OC (centres unmarked) [GSK1379766] | 22 | 22 | 0 | 42 | 0 | 0 | 0 | 0 | 20 | 9 | 0 | 57 | 43 | 73 | 47 | 8 | 9 | 0 | 38 | 38
COC(=O)Nc1nc2ccc(Oc3ccc(CC(=O)Nc4cc(C(F)(F)F)ccc4F)cc3)cc2[nH]1 [GW680903] | 17 | 17 | 0 | 94 | 36 | 14 | 0 | 0 | 0 | 17 | 70 | 0 | 37 | 49 | 16 | 0 | 24 | 0 | 8 | 23
Cc1ccc(Nc2ccnc(Nc3ccc(C)c(F)c3)n2)cc1O.Cl [GW582868] | 0 | 0 | 83 | 47 | 0 | 0 | 0 | 0 | 0 | 29 | 0 | 0 | 50 | 35 | 0 | 11 | 8 | 0 | 12 | 31
O=C(Nc1n[nH]c2nc(-c3ccccc3O)ccc12)C1CC1 [SB-711880] | 0 | 0 | 0 | 16 | 0 | 22 | 0 | 79 | 20 | 0 | 0 | 49 | 17 | 16 | 0 | 0 | 0 | 18 | 0 | 0
CC(C)c1nc(-c2cccc(NS(=O)(=O)c3c(F)cccc3F)c2)c(-c2ccnc(Nc3ccc(N4CCOCC4)nc3)n2)s1.Cl [GSK1723980] | 100 | 93.1 | 92.4 | 92.5 | 97.2 | 16 | 0 | 12 | 100 | 98.5 | 52 | 61 | 0 | 14 | 27 | 0 | 19 | 61 | 92.7 | 45
CN(c1ccc(NC(=O)Nc2cccc(Cl)c2)cc1)c1ccnc(N)n1.Cl [GW830707] | 4 | 71 | 0 | 86 | 19 | 0 | 5 | 0 | 28 | 3 | 19 | 57 | 45 | 89 | 0 | 3 | 0 | 0 | 0 | 0
Cc1cccc(Nc2nc(N[C@H]3CCCC[C@H]3N)ncc2C(N)=O)c1.Cl [GSK986310] | 22 | 0 | 0 | 15 | 0 | 17 | 7 | 74 | 33 | 31 | 31 | 99 | 55 | 22 | 0 | 64 | 33 | 36 | 0 | 70
CCn1cnc2c(NCc3ccccc3)ncnc21 [SKF-96418] | 15 | 25 | 0 | 0 | 0 | 0 | 1 | 0 | 2 | 0 | 0 | 0 | 0 | 11 | 15 | 0 | 0 | 16 | 2 | 0
COc1cccc(NC(=O)NCCNc2ccnc(Nc3ccc(F)cc3)n2)c1 [GSK1379879] | 40 | 26 | 0 | 1 | 0 | 0 | 0 | 0 | 0 | 9 | 0 | 0 | 31 | 38 | 21 | 0 | 14 | 0 | 4 | 33
Cc1nn2c(=O)cc(N3CCO[C@H](C)C3)nc2n1Cc1cccc(Cl)c1Cl [GSK2373693] | 20 | 0 | 8 | 15 | 2 | 0 | 0 | 0 | 0 | 10 | 60 | 0 | 7 | 0 | 0 | 21 | 5 | 0 | 0 | 17
